Laboratory results published in PubChem BioAssay (Tox21).
Results filed as inconclusive are left out. The source made the active and inactive calls. Unless noted, the call rests on the fitted dose curve.

How the values were obtained:
[1] = Nuclear factor erythroid 2-related factor 2/antioxidant responsive element (Nrf2/ARE) small molecule agonists: qHTS cell viability counter screen in human keratinocytes (AID 1919968; active means well fitted curve in the direction sought with a large enough effect in the repeat runs; an effect the other way counts as inactive or inconclusive; further: nearly all actives have a fitted effect of over 55% in size; further: potency means the concentration at half of the fitted maximal effect)
How it was run: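 KeratinoSens HaCaT cells, 1,500/well, preincubated 5 h, then exposed to compounds in DMSO for 23 h at 37 C/5% CO2. Viability read as CellTiter-Fluor fluorescence after 1 h, in the same wells as the ARE-luciferase read.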

[2] = Nuclear factor erythroid 2-related factor 2/antioxidant responsive element (Nrf2/ARE) small molecule agonists: luciferase reporter gene qHTS assay in human keratinocytes (AID 1919969); further: nearly all actives have a fitted effect of over 35% in size; further: potency means the concentration at half of the fitted maximal effect
[3] = p53 small molecule agonists, cell-based qHTS assay with human liver microsomes (AID 1963577);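 further: p53 response element beta-lactamase reporter cells with liver microsomes plus NADPH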
How it was run: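 With metabolic activation: human liver microsomes (0.5 mg/mL final) plus NADPH (0.5 mg/mL final) added alongside compounds to p53RE-bla cells; 16 h 37 C exposure; beta-lactamase read by LiveBLAzer fluorescence.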

[4] = p53 small molecule agonists, cell-based qHTS assay with rat liver microsomes (AID 1963578)
How it was run: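 Metabolic activation by rat liver microsomes and NADPH, each 0.5 mg/mL final, added right after compounds to p53RE-bla reporter cells (4,000/well, plated 5 h earlier). 16 h at 37 C, then LiveBLAzer substrate for 2 h at room temperature in the dark; fluorescence read-out.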

[5] = p53 small molecule agonists, cell-based qHTS assay with rat liver microsomes: qHTS cell viability counter screen (AID 1963580); further: nearly all actives have a fitted effect of over 45% in size; further: potency means the concentration at half of the fitted maximal effect
How it was run: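 p53RE-bla HCT-116 cells were exposed 16 h at 37 C to compounds with rat liver microsomes (0.5 mg/mL) and NADPH (0.5 mg/mL). Viability was measured in the same wells as ATP content by CellTiter-Glo luminescence.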

[6] = p53 small molecule agonists, cell-based qHTS assay: qHTS cell viability counter screen (AID 1963581); further: nearly all actives have a fitted effect of over 45% in size
How it was run: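 p53RE-bla HCT-116 cells, compounds added 5 h after plating and incubated 16 h at 37 C. Cytotoxicity measured in the same wells as intracellular ATP by CellTiter-Glo luminescence after 30 min at room temperature.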

[7] = p53 small molecule agonists, cell-based qHTS assay (AID 1963582; active means well fitted activation curve with a large enough effect in the signal ratio in the repeat runs, not every such curve was filed as active; the % refers to the signal ratio)
How it was run: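 p53RE-bla reporter cells, compounds added in DMSO after 5 h plating, incubated 16 h at 37 C. Beta-lactamase read via 2 h room-temperature LiveBLAzer B/G FRET substrate, fluorescence intensity.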

[8] = target: KiSS-1 receptor (Homo sapiens) (UniProt Q969F8); test: Human kisspeptin (KISS1R) small molecule agonists, calcium flux assay in KISS1R-HEK293 cells (AID 1920064; active means well fitted curve in the direction sought with a large enough effect in the repeat runs; an effect the other way counts as inactive or inconclusive)
Chain of KiSS-1 receptor (Homo sapiens) (Q969F8 whole entry, looked up): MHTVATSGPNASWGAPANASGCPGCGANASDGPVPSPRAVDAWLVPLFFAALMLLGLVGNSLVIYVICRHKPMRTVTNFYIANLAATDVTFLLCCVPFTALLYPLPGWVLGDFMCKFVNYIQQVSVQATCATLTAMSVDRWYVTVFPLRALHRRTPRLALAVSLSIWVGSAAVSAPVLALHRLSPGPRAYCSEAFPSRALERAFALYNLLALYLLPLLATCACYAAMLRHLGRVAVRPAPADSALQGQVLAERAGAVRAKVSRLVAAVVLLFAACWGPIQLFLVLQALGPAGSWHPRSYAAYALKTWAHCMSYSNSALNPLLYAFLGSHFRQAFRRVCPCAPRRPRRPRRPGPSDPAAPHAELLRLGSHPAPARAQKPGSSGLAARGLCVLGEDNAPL
How it was run: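 HEK293 cells stably expressing human KISS1R were loaded with calcium dye for 1 h at 37 C, then given compound; fluorescence (Ex/Em 480/540) was read kinetically for 3 min. Fifteen concentrations, triplicate.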

[9] = p53 small molecule agonists, cell-based qHTS assay with human liver microsomes: qHTS cell viability counter screen (AID 1963579); further: nearly all actives have a fitted effect of over 45% in size; further: potency means the concentration at half of the fitted maximal effect
How it was run: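 Metabolic activation used human liver microsomes and NADPH, both 0.5 mg/mL final, over 16 hours at 37 C on p53RE-bla cells (4,000/well). Cytotoxicity measured by CellTiter-Glo luminescence, 30 min at room temperature.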

[10] = target: 5-hydroxytryptamine receptor 2A (Homo sapiens) (UniProt P28223); test: 5-hydroxytryptamine receptor 2A (HTR2A) small molecule antagonists, cell-based qHTS assay (AID 1963586); further: nearly all actives have a fitted effect of over 45% in size; further: potency means the concentration at half of the fitted maximal effect
Chain of 5-hydroxytryptamine receptor 2A (Homo sapiens) (P28223 whole entry, looked up): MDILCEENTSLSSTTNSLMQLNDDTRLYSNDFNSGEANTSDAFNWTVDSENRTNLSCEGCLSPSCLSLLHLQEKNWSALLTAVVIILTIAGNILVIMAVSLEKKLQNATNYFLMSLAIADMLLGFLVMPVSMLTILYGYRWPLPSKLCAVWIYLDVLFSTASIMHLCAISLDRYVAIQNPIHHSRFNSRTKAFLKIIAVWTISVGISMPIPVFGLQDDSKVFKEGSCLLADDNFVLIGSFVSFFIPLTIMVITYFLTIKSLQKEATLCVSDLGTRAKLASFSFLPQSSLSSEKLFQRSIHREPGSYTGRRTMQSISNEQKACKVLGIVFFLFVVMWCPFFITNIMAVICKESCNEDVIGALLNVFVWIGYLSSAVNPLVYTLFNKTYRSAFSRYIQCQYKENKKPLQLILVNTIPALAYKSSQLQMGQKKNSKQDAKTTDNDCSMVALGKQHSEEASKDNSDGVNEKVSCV
How it was run: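 Antagonist-mode intracellular calcium assay: DOI (4 nM) added after 5 min compound pre-incubation at room temperature to dye-loaded HTR2A-CHO cells. Fluorescence followed for 3 min, sampled every second.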

[11] = target: Muscarinic acetylcholine receptor M1 (Homo sapiens) (UniProt P11229); test: Cholinergic receptor muscarinic 1 (CHRM1) small molecule antagonists, cell-based qHTS assay (AID 1963588); further: nearly all actives have a fitted effect of over 40% in size; further: potency means the concentration at half of the fitted maximal effect
Chain of Muscarinic acetylcholine receptor M1 (Homo sapiens) (P11229 whole entry, looked up): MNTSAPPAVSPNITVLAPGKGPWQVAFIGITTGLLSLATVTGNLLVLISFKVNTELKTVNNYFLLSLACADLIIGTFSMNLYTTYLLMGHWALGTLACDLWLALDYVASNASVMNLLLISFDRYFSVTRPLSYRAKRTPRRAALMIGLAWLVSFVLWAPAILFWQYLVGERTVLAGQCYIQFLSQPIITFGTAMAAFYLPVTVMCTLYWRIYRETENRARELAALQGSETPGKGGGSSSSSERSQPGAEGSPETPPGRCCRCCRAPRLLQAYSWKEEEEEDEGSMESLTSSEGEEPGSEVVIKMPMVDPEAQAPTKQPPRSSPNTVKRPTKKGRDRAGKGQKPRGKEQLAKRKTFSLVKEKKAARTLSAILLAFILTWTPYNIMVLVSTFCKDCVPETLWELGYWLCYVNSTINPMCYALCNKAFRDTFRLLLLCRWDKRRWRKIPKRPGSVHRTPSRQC
How it was run: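 CHRM1-CHO calcium-flux assay, antagonist mode. Cells were seeded 18 h, dye-loaded 1 h at 37 C and given compound for 5 min at RT, then acetylcholine was added at 50nM. FDSS fluorescence was read 3 min; 15 concentrations, three runs.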

[12] = target: Muscarinic acetylcholine receptor M1 (Homo sapiens) (UniProt P11229); test: Cholinergic receptor muscarinic 1 (CHRM1) small molecule agonists, cell-based qHTS assay (AID 1963589); further: nearly all actives have a fitted effect of over 35% in size
How it was run: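 CHO cells stably expressing human CHRM1 were loaded with calcium dye for 1 h at 37 C, then compound was added in agonist mode. Intracellular calcium fluorescence was followed kinetically at 1 s intervals. Fifteen concentrations were tested in three independent runs.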

[13] = target: Beta-2 adrenergic receptor (Homo sapiens) (UniProt P07550); test: Adrenergic beta2 receptor (ADRB2) small molecule antagonists, cell-based qHTS assay (AID 1963592); further: series mostly up to about 92 µM; nearly all actives have a fitted effect of over 50% in size
Chain of Beta-2 adrenergic receptor (Homo sapiens) (P07550 whole entry, looked up): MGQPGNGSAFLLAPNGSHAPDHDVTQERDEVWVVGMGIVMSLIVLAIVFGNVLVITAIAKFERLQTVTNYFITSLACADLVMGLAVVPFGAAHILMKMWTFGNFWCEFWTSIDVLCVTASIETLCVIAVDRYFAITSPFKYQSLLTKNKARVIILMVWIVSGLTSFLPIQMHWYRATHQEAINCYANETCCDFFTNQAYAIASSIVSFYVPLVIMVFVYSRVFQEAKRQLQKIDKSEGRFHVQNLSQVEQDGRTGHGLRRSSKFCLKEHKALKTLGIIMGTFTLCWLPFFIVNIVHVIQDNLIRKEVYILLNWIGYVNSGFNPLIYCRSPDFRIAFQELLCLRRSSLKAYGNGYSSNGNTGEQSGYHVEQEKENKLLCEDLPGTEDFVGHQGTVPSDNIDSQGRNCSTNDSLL
How it was run: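 Cells (CHO, stable ADRB2 overexpression) incubated 18-20hr at 37C; compounds added from DMSO; agonist mix (1nM isoproterenol, 100uM IBMX, 25uM Ro-20-1724) added; 0.5hr RT; d2-cAMP and anti-cAMP-cryptate added; 1hr RT; 665/615 nm read.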

[14] = target: D(2) dopamine receptor (Homo sapiens) (UniProt P14416); test: Dopamine D2 receptor (DRD2) small molecule agonists, cell-based qHTS assay (AID 1963594); further: nearly all actives have a fitted effect of over 35% in size; further: potency means the concentration at half of the fitted maximal effect
Chain of D(2) dopamine receptor (Homo sapiens) (P14416 whole entry, looked up): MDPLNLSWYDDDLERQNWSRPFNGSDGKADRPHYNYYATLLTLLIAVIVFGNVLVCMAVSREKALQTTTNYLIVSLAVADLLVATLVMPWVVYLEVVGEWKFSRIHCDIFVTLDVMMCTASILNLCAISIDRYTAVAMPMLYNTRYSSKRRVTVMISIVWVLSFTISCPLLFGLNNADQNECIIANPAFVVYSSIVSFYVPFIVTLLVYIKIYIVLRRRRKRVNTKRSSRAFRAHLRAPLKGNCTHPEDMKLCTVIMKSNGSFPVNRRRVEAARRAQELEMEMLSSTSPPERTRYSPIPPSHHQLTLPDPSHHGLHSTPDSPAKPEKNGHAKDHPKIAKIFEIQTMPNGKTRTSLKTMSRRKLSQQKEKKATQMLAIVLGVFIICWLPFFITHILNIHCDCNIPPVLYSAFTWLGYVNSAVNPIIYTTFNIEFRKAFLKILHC
How it was run: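 HEK293 cells stably expressing human DRD2, pre-treated with PDE inhibitor Ro20-1724 (0.1 mM final) and compound 10 min at room temperature, then stimulated with NKH477 (200nM […]) for 30 min. cAMP read by HTRF (665/620 nm).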

[15] = target: D(2) dopamine receptor (Homo sapiens) (UniProt P14416); test: Dopamine D2 receptor (DRD2) small molecule antagonists, cell-based qHTS assay (AID 1963595; active means well fitted inhibition curve with a large enough effect in the signal ratio in the repeat runs, with a control signal flat; the % refers to the signal ratio; further: potency means the concentration at half of the fitted maximal effect)
How it was run: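 In this cell-based antagonist screen, compounds act for 10 min at room temperature before a 30 min challenge with 12 nM quinpirole and 200 nM NKH477. cAMP is quantified by HTRF competition in DRD2-HEK293 cells containing 0.1 mM Ro20-1724.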

[16] = target: Gonadotropin-releasing hormone receptor (Homo sapiens) (UniProt P30968); test: Human gonadotropin-releasing hormone receptor (GnRHR) small molecule agonists, calcium flux assay in GnRHR-HEK293 cells (AID 1920063); further: nearly all actives have a fitted effect of over 35% in size
Chain of Gonadotropin-releasing hormone receptor (Homo sapiens) (P30968 whole entry, looked up): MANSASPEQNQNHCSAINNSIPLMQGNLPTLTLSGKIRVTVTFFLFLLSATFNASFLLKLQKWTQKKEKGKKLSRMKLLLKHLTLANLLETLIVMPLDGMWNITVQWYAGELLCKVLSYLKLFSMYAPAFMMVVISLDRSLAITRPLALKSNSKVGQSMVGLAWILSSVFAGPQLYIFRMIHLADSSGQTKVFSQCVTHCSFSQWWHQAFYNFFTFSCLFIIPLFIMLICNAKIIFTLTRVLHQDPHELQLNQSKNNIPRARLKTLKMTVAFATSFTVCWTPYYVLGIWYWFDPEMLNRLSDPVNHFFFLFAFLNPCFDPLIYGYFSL
How it was run: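 HEK293 cells stably expressing human GnRHR were dye-loaded for 1 h at 37 C. Compound was added in agonist mode and fluorescence (Ex/Em 480/540) recorded kinetically for 3 min. Fifteen concentrations, triplicates.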

[17] = G protein-coupled receptor (GPCR) small molecule agonists, calcium flux assay: HEK293 wild type cell line counter screen (AID 1920065); further: potency means the concentration at half of the fitted maximal effect
How it was run: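 Wild-type HEK293 cells plated 18 h, loaded with calcium dye 1 h at 37 C, then compounds added in agonist mode (ATP as positive control). Kinetic fluorescence Ex/Em 480/540 recorded 3 min at 1 sec intervals; 15 concentrations, triplicate.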

[18] = target: 5-hydroxytryptamine receptor 2A (Homo sapiens) (UniProt P28223); test: 5-hydroxytryptamine receptor 2A (HTR2A) small molecule agonists, cell-based qHTS assay (AID 1963587); further: nearly all actives have a fitted effect of over 30% in size; further: potency means the concentration at half of the fitted maximal effect
How it was run: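 CHO cells stably expressing human HTR2A, plated 18 h, loaded with calcium dye 1 h at 37 C. Agonist mode: compounds added and intracellular calcium fluorescence recorded kinetically for 2 min at 1 sec intervals.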

[19] = cAMP Responsive Elements (CRE) small molecule agonists, cell-based qHTS assay (AID 1963590)
How it was run: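 CRE-bla HEK 293T cells, 2,000/well in DMEM with 10% dialyzed FBS and 25 mM HEPES, pre-incubated 18 h at 37 C, then exposed to compound 3 h at 37 C. Beta-lactamase reporter read with LiveBLAzer B/G FRET substrate after 2 h at room temperature.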

[20] = cAMP Responsive Elements (CRE) small molecule antagonists, cell-based qHTS assay (AID 1963591; active means well fitted inhibition curve with a large enough effect in the signal ratio in the repeat runs, not every such curve was filed as active; the % refers to the signal ratio)
How it was run: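 CRE-bla HEK293T cells plated 18 h, then given compound plus NKH477 at 0.25 uM final for 3 h at 37C. Beta-lactamase reporter read with LiveBLAzer B/G FRET substrate after 2 h at room temperature.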
On the % scale 0 is the no-effect control and ±100 the full control effect.

Cc1ccccc1
inactive: Potency [1] | Potency [2] | Potency [3] | Potency [4] | Potency [5] | Potency [6] | Potency [7]

[Cl][Sn]([c]1ccccc1)([c]1ccccc1)[c]1ccccc1
inactive: activation [8] 2.74% [at 15.8 µM] | activation [4] -5.37% [at 13.6 µM] | activity, negative = inhibition [10] -29.3% [at 12.7 µM] | activity, negative = inhibition [11] -4.75% [at 12.6 µM] | activation [12] 2.71% [at 15.8 µM] | activity change, negative = inhibition [13] 1.04% [at 19 µM] | activation [14] 8.68% [at 19 µM]
active: Potency [1] 1.03 µM | Potency [2] 0.58 µM | Potency [9] 6.14 µM | Potency [5] 6.14 µM | Potency [15] 7.3 µM

O=[N+]([O-])C(Br)Br
active: Potency [10] 37.6 µM | Potency [18] 55 µM
inactive: Potency [1] | Potency [16] | Potency [8] | Potency [17] | Potency [3] | Potency [4] | Potency [9] | Potency [5] | Potency [6] | Potency [7] | Potency [11] | Potency [12] | Potency [19] | Potency [20] | Potency [13] | Potency [14] | Potency [15]

CN(C)CCc1c[nH]c2ccccc12
inactive: Potency [1] | Potency [8] | Potency [17] | Potency [5] | Potency [11] | Potency [12] | Potency [19] | Potency [20] | Potency [13] | Potency [14] | Potency [15]
active: Potency [2] 108 µM | Potency [10] 0.0166 µM | Potency [18] 0.0109 µM

O=C(C(Cl)(Cl)Cl)C(Cl)(Cl)Cl
inactive: Potency [1] | Potency [2] | Potency [8] | Potency [9] | Potency [5] | Potency [6] | Potency [10] | Potency [18] | Potency [11] | Potency [12] | Potency [19] | Potency [20] | Potency [13] | Potency [14] | Potency [15]

CCCN(CCC)c1c([N+](=O)[O-])cc(S(N)(=O)=O)cc1[N+](=O)[O-]
inactive: Potency [2] | Potency [8]
active: Potency [1] 51.8 µM | Potency [9] 38.8 µM | Potency [5] 49.4 µM | Potency [18] 37 µM | Potency [15] 30.6 µM

CC(C)N(CCC(C(N)=O)(c1ccccc1)c1ccccn1)C(C)C (stereo unspecified)
active: Potency [11] 2.05 µM | Potency [14] 11.4 µM
inactive: Potency [1] | Potency [2] | Potency [8] | Potency [17] | Potency [9] | Potency [5] | Potency [10] | Potency [19] | Potency [20] | Potency [13] | Potency [15]

NNC(=O)c1cccnc1
inactive: Potency [1] | Potency [16] | Potency [8] | Potency [17] | Potency [3] | Potency [4] | Potency [9] | Potency [5] | Potency [6] | Potency [7] | Potency [10] | Potency [18] | Potency [11] | Potency [12] | Potency [19] | Potency [20] | Potency [13] | Potency [14] | Potency [15]

CCCN1CCC[C@@H]2Cc3nc(N)ncc3C[C@H]21
active: Potency [18] 8.49 µM
inactive: Potency [1] | Potency [2] | Potency [3] | Potency [4] | Potency [9] | Potency [5] | Potency [6] | Potency [7] | Potency [10] | Potency [11] | Potency [12] | Potency [19] | Potency [20] | Potency [13] | Potency [15]

N#CC(C#N)=NNc1cccc(Cl)c1
active: Potency [1] 8.63 µM | Potency [2] 7.7 µM | Potency [17] 2.45 µM | Potency [9] 5.13 µM
inactive: Potency [3] | Potency [4] | Potency [10] | Potency [18] | Potency [11] | Potency [12] | Potency [13] | Potency [14] | Potency [15]

CCOc1nc(C(Cl)(Cl)Cl)ns1
inactive: Potency [1] | Potency [16] | Potency [8] | Potency [17] | Potency [3] | Potency [4] | Potency [9] | Potency [5] | Potency [6] | Potency [10] | Potency [11] | Potency [19] | Potency [20] | Potency [13]

Oc1ccccc1Br
inactive: Potency [1] | Potency [16] | Potency [8] | Potency [17] | Potency [3] | Potency [4] | Potency [9] | Potency [5] | Potency [6] | Potency [10] | Potency [11] | Potency [12] | Potency [19] | Potency [13] | Potency [14] | Potency [15]

CCc1cccc(C)c1N(C(=O)CCl)[C@@H](C)COC
inactive: Potency [1] | Potency [16] | Potency [8] | Potency [17] | Potency [3] | Potency [4] | Potency [9] | Potency [5] | Potency [6] | Potency [7] | Potency [10] | Potency [18] | Potency [11] | Potency [12] | Potency [19] | Potency [13] | Potency [14] | Potency [15]

C=CC(=O)OC
inactive: Potency [1] | Potency [16] | Potency [8] | Potency [17] | Potency [3] | Potency [4] | Potency [9] | Potency [5] | Potency [6] | Potency [7] | Potency [10] | Potency [18] | Potency [11] | Potency [12] | Potency [19] | Potency [13] | Potency [14] | Potency [15]

CC1(C(=O)Nc2ccc(O)c(Cl)c2Cl)CCCCC1
inactive: Potency [1] | Potency [16] | Potency [8] | Potency [17] | Potency [3] | Potency [4] | Potency [9] | Potency [5] | Potency [6] | Potency [7] | Potency [10] | Potency [11] | Potency [12] | Potency [13] | Potency [14]
